Data on seven molecules can be found in PubChem BioAssay (Tox21).

A number with no mark means an inactive call. Results filed as inconclusive are left out. Activity calls are given as the source filed them. The call rests on the fitted dose curve; in most records, active means well fitted curve in the direction sought with a large enough effect in the repeat runs; inconclusive means weak or mixed curves; inactive means no such curve, though single readings can be large; an effect the other way counts as inactive or inconclusive.

Assay [1] can be described thus: qHTS RealTime-Glo MT Cell Viability Assay in HEK293 cells - 0 hour (AID 1224880). Further: top concentration of the series differs between compounds; nearly all actives have a fitted effect of over 45% in size. The gist of the method: (§1)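 Viable HEK293 cells reduce a cell-permeant prosubstrate; the product diffuses out and is consumed by NanoLuc in the medium to give light. Compounds went in after a 5 h incubation and plates were read over the treatment course.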
In general terms: qHTS replaces the single test concentration by a dilution series.

Assay [2] is described as follows: A CellTox Green Cytotoxicity Assay to monitor cytotoxicity in HEK293 cells - 32 hour (AID 1224881). Further: nearly all actives have a fitted effect of over 40% in size. An outline of the steps:
(§2)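 Fluorescence intensity, read at 0, 8, 16, 24, 32 and 40 h of compound treatment, reflected dye binding to DNA of dead HEK293 cells; compounds (23 nL, DMSO) were added 5 h after plating cells with reagent.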

A short description of assay [3]: A CellTox Green Cytotoxicity Assay to monitor cytotoxicity in HepG2 cells - 0 hour (AID 1224882). Further: nearly all actives have a fitted effect of over 35% in size. An outline of the steps:
(§3)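 Using 1536-well format, dye-containing HepG2 suspension was seeded, allowed 5 h at 37 C/5% CO2, dosed by pintool with compounds, positive and negative controls, and imaged for fluorescence across 40 h.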

Assay [4] is described as follows: A CellTox Green Cytotoxicity Assay to monitor cytotoxicity in HepG2 cells - 32 hour (AID 1224883). Further: nearly all actives have a fitted effect of over 50% in size. The gist of the method: as §3
The nature of assay [5]: A CellTox Green Cytotoxicity Assay to monitor cytotoxicity in HEK293 cells - 8 hour (AID 1224884). Further: nearly all actives have a fitted effect of over 35% in size. An outline of the steps: as §2
The nature of assay [6]: qHTS RealTime-Glo MT Cell Viability Assay in HepG2 cells - 16 hour (AID 1224885). Further: nearly all actives have a fitted effect of over 50% in size. The gist of the method: (§4)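 qHTS, HepG2, 600 cells/well, RealTime-Glo (NanoLuc + prosubstrate) added with cells; 5 h preincubation; DMSO compound addition; 37 C; luminescence at 0/8/16/24/32/40 h.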
Assay [7] can be described thus: qHTS RealTime-Glo MT Cell Viability Assay in HEK293 cells - 24 hour (AID 1224886). Further: nearly all actives have a fitted effect of over 50% in size. Further: potency means the concentration at half of the fitted maximal effect. The gist of the method:
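Assay medium contained NanoLuc luciferase plus cell-permeant prosubstrate, added with HEK293 cells at 600 cells/well. After 5 h at 37 C/5% CO2 compounds were added; plates stayed at 37 C for 40 h with serial luminescence reads.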

The nature of assay [8]: qHTS RealTime-Glo MT Cell Viability Assay in HEK293 cells - 8 hour (AID 1224887). Further: nearly all actives have a fitted effect of over 50% in size. Further: potency means the concentration at half of the fitted maximal effect. An outline of the steps: as §1
Assay [9] is described as follows: A CellTox Green Cytotoxicity Assay to monitor cytotoxicity in HEK293 cells - 16 hour (AID 1224888). Further: nearly all actives have a fitted effect of over 35% in size. An outline of the steps: as §2
Assay [10] is described as follows: qHTS RealTime-Glo MT Cell Viability Assay in HepG2 cells - 0 hour (AID 1224889). Further: nearly all actives have a fitted effect of over 50% in size. An outline of the steps:
as §4

A short description of assay [11]: A CellTox Green Cytotoxicity Assay to monitor cytotoxicity in HepG2 cells - 8 hour (AID 1224890). Further: nearly all actives have a fitted effect of over 45% in size. An outline of the steps: as §3
Assay [12] is described as follows: qHTS assay to identify small molecule antagonists of the estrogen receptor alpha (ER-alpha) signaling pathway using the BG1 cell line in the presence of 0.1 nM 17-beta-estradiol - cell viability counter screen (AID 1259241). Further: nearly all actives have a fitted effect of over 40% in size. An outline of the steps: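 Measures cytotoxicity alongside the ER-alpha antagonist readout: VM7Luc4E2 cells, charcoal-stripped serum, 0.1 nM 17beta-estradiol final, 22 hr compound incubation at 37C, CellTiter-Fluor fluorescence.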

Assay [13] is described as follows: qHTS assay to identify small molecule antagonists of the androgen receptor (AR) signaling pathway using the MDA cell line in the presence of 0.5 nM R1881 - cell viability counter screen (AID 1259242). Further: nearly all actives have a fitted effect of over 45% in size. An outline of the steps: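 Viability of MDA-kb2 cells was multiplexed with the luciferase AR readout; after 16 hr with compounds and R1881 at 0.5 nM final, CellTiter-Fluor fluorescence was recorded.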

Assay [14] in a line: qHTS assay to identify small molecule HDAC inhibitors (AID 1259364).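 Further: wild-type HCT-116 cells with endogenous class I/II HDAC activity; top concentration of the series differs between compounds; nearly all actives have a fitted effect of over 45% in size.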 The gist of the method:
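Read-out: luminescence of HDAC-Glo I/II reagent, 30 min RT, reflecting class I/II deacetylase activity in whole HCT-116 cells pre-exposed 2 h to DMSO-dissolved compounds.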

The nature of assay [15]: qHTS assay to identify small molecule HDAC inhibitors - cell viability counter screen (AID 1259365). The gist of the method:
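Following a 2hr exposure of overnight-plated wild-type HCT-116 cells to DMSO-delivered compounds, CellTiter-Glo was added and luminescence recorded after 30min at room temperature.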

A short description of assay [16]: qHTS assay to identify small molecule agonists of the sonic hedgehog signaling (Shh) pathway - cell viability counter screen (AID 1259366). Further: nearly all actives have a fitted effect of over 50% in size. The gist of the method:
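After a 4hr attachment at 37C, NIH/3T3 cells bearing an integrated Gli1-driven luciferase reporter were dosed with compounds. Treatment lasted 24hr, with the final hour including CellTiter-Fluor for a fluorescence viability measurement.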

Assay [17] is described as follows: qHTS assay to identify small molecule antagonists of the sonic hedgehog signaling (Shh) pathway - cell viability counter screen (AID 1259367). Further: nearly all actives have a fitted effect of over 55% in size. The gist of the method: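 NIH/3T3-derived Gli1-Luc reporter cells, 2,000/well, plated 4 hr before compound addition, then stimulated with conditioned medium for 24 hr at 37C. Viability measured in the same wells by CellTiter-Fluor fluorescence, reagent added at 23 hr for 1 hr.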

Assay [18] concerns the target Estrogen receptor (Homo sapiens) (UniProt P03372). In words: qHTS assay to identify small molecule antagonists of the estrogen receptor alpha (ER-alpha) signaling pathway using the BG1 cell line in the presence of 0.1 nM 17-beta-estradiol (AID 1259244). Further: nearly all actives have a fitted effect of over 50% in size. An outline of the steps: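 Estradiol at 0.1 nM (final) stimulates the endogenous ER-alpha of VM7Luc4E2 cells carrying an ERE-driven luciferase; compounds are co-incubated 22 h at 37C and luciferase output quantified by luminescence.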

In assay [19] the target is Androgen receptor (Homo sapiens) (UniProt P10275). In words: qHTS assay to identify small molecule antagonists of the androgen receptor (AR) signaling pathway using the MDA cell line in the presence of 0.5 nM R1881 (AID 1259243). Further: nearly all actives have a fitted effect of over 50% in size. An outline of the steps: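 Reporter cells cultured without CO2 receive test chemicals, then 0.5 nM R1881 final; after 16 hr at 37C, ONE-Glo is added and light output recorded.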
Androgen receptor (Homo sapiens), sequence (P10275 whole entry, looked up): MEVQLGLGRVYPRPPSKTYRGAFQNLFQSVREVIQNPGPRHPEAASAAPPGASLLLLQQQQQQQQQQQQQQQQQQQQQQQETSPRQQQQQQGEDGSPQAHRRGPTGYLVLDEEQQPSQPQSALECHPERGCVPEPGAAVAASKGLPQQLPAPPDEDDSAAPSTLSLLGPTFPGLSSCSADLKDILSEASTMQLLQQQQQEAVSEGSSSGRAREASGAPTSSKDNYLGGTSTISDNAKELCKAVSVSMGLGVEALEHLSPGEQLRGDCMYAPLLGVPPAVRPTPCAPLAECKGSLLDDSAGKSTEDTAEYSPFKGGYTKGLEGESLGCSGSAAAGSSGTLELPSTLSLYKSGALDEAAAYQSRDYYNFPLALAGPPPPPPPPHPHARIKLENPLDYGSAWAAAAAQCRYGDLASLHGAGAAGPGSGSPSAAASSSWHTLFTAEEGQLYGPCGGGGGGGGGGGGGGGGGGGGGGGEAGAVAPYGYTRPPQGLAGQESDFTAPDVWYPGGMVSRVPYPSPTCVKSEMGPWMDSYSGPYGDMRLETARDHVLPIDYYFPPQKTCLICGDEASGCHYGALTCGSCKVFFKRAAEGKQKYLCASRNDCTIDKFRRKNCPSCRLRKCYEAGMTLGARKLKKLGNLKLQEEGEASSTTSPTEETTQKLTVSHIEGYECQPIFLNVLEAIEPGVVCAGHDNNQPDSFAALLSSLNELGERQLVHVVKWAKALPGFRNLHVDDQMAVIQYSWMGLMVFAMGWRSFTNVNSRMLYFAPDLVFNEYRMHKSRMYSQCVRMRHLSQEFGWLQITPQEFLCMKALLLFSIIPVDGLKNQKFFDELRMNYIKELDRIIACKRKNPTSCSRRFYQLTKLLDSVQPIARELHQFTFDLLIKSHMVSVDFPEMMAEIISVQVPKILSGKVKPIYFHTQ

Estrogen receptor (Homo sapiens), sequence (P03372 whole entry, looked up): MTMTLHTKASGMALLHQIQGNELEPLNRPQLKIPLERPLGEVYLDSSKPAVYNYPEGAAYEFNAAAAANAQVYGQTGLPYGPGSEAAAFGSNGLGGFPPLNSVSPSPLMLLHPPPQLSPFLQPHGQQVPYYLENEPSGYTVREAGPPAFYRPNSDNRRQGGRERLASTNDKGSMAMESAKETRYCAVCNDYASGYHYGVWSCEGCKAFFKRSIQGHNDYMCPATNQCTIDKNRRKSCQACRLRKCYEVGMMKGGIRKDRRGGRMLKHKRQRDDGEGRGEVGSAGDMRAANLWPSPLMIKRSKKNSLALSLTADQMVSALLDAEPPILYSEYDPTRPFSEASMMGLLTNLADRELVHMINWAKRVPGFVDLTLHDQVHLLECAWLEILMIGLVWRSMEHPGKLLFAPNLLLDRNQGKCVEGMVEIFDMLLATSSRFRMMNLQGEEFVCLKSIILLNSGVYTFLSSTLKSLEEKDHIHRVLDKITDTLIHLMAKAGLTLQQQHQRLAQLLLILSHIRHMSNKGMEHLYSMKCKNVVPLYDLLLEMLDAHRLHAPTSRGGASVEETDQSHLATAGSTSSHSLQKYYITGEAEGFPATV

With `CCC(=O)O[C@]1(C(=O)COC)[C@@H](C)C[C@H]2[C@@H]3CCC4=CC(=O)C=C[C@]4(C)C3(F)[C@@H](O)C[C@@]21C` (some centres not stated), the Potency entry in assay [1], in assay [2], in assay [3], in assay [4], in assay [5] and in assay [7] was “inactive” each time. Besides, the Potency result in assay [8], in assay [9], in [10], in [11], in assay [12] and in assay [13] was “inactive” throughout. Besides, the Potency entry in assay [14], in assay [16] and in assay [17] was “inactive” in each case. The molecule was called inactive in [6] and in assay [15].
For the molecule `CCC(=O)O[C@@H]1C[C@H]2CC[C@]1(C)C2(C)C`, the Potency entry in [1], in assay [2], in [3], in assay [4], in assay [5] and in assay [7] was “inactive” throughout. The Potency result in [8], in assay [9], in assay [10], in assay [11], in assay [12] and in assay [13] was “inactive” each time. Further, the Potency result in assay [14], in [16] and in assay [17] was “inactive” in each case. Further, the molecule was called inactive in [6] and in assay [15].
With `C=C(C)C(=O)OCCCCCCCCCCOC(=O)C(=C)C`, the Potency result in assay [1], in assay [2], in assay [3], in assay [4], in assay [5] and in assay [7] was “inactive” throughout. The Potency entry in [8], in [9], in [10], in assay [11], in assay [12] and in [13] was “inactive” each time. Also, the Potency result in assay [14], in assay [16] and in assay [17] was “inactive” in each case. The call in assay [6] and in [15] was inactive.
Turning to `O=C(NC1CCN(CCc2c[nH]c3ccccc23)CC1)c1ccccc1`, the Potency entry in [1], in [2], in [3], in [4], in assay [5] and in assay [9] was “inactive” each time. The Potency result in assay [10], in assay [11], in assay [12], in assay [13] and in [17] was “inactive” throughout. Besides, the call in [6] and in [15] was inactive. For the same molecule, the Potency in assay [7] was 8.49 µM (active); in assay [8] it was 9.52 µM (active).
On to `CC(C)=CCC[C@H](C)CCO`, for which the Potency entry in assay [1], in assay [2], in assay [3], in [4], in assay [5] and in [7] was “inactive” in each case. Further, the Potency entry in assay [8], in [9], in assay [10], in assay [12], in assay [13] and in assay [18] was “inactive” throughout. Besides, the Potency result in [14], in assay [16] and in assay [17] was “inactive” each time. Also, the molecule was called inactive in [6].
`COc1ccc(/C=C/S(=O)(=O)NC(=O)c2ccc(C)cc2Cl)cc1`: the Potency entry in [1], in assay [2], in assay [3], in assay [4], in assay [5] and in [7] was “inactive” in each case. The Potency entry in assay [8], in assay [9], in [10], in [11], in [12] and in assay [13] was “inactive” each time. Moreover, the Potency result in [14], in assay [16] and in [17] was “inactive” each time. The molecule was called inactive in assay [6] and in assay [15].
For the molecule `FC(F)(Cl)C(F)(Cl)Cl`, the Potency entry in assay [1], in assay [2], in assay [3], in assay [4], in [5] and in assay [7] was “inactive” each time. For the same molecule, the Potency result in assay [8], in assay [9], in [11], in assay [12], in assay [13] and in [19] was “inactive” each time. Further, the Potency entry in [18], in assay [14], in assay [16] and in assay [17] was “inactive” each time. Also, the call in assay [6] and in assay [15] was inactive.
